{"source": "PubChem BioAssay", "note": "Unmarked numbers belong to inactive results.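 The calls were made as follows, unless noted: active = inhibition over a set limit, the all-compound mean plus 3 SD, in both replicate runs; inconclusive = over that limit in just one replicate run; inactive = at or under that limit in both runs.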"}
{"test": "RAM pathway blockade in budding yeast – dse1pr::URA3 reporter, 5-FOA selection, pilot screen (AID 869);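 also: 0% = DMSO wells with no growth and 100% = 10 µM 1-NA-PP1 with full growth; RAM network block rescues cells from 5-FOA so hits raise OD615 growth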", "settings": "S. cerevisiae dse1pr::URA3 5-FOA growth, OD615, 2 d; at 10 µM; stronger effect = higher value; strain carries analog-sensitive mutant Cbk1 kinase", "units": {"inhibition": "%"}}
{"smiles": "CCCCSc1nc2c(cnn2-c2ccc(F)cc2)c(=O)[nH]1", "inhibition": 1.85}
{"smiles": "C=C(Cl)COc1ccc2c(C)cc(=O)oc2c1", "inhibition": 0.795}
{"smiles": "COc1ccc(NC(=O)CSc2nnc(Cc3cccn3C)n2-c2ccc(F)cc2)cc1OC", "inhibition": 1.43}
{"smiles": "CCCCSc1nc(CCC)cc(=O)[nH]1", "inhibition": 0.635}
{"smiles": "Cc1noc(/C=C/N(C)C)c1S(=O)(=O)N1CCc2ccccc21", "inhibition": 1.65}
{"smiles": "COc1cccc(/C=N/n2cnnc2)c1OCc1ccccc1", "inhibition": 0.69}
{"smiles": "COC(=O)Cn1c(CN2CCOCC2)nc2c1c(=O)n(C)c(=O)n2C", "inhibition": 1.2}
{"smiles": "COc1ccc(N(CC(=O)Nc2cc(C)ccc2C)S(=O)(=O)c2c(C)nn(C)c2C)cc1", "inhibition": 0.14}
{"smiles": "CCOC(=O)N1CCN(C(=O)c2c(-c3ccccc3)noc2C)CC1", "inhibition": 3}
{"smiles": "O=C(CSc1ncnc2nc[nH]c12)c1ccc(Cl)cc1", "inhibition": 1.29}
{"smiles": "Brc1ccccc1-c1nc(-c2ccccc2)no1", "inhibition": 0.565}
{"smiles": "Cc1nc2ccc(S(=O)(=O)NC(C(=O)NCc3cccs3)C(C)C)cc2s1", "note": "(stereo not given)", "inhibition": 2.96}
{"smiles": "COc1ccc(-n2c(Cc3cccn3C)nnc2SCC(=O)Nc2ccccc2)cc1", "inhibition": 2.68}
{"smiles": "O=c1oc2c3c4c(cc2s1)CCCN4CCC3", "inhibition": 1.76}
{"smiles": "COc1cc2c(cc1OC)C(C)N(C(=O)Cn1ncc3c1-c1ccccc1OC3)CC2", "note": "(stereo not given)", "inhibition": 0.41}
{"smiles": "O=C(CSc1ccc2nnc(-c3ccccc3)n2n1)N1CCN(c2ccccc2)CC1", "inhibition": 0.38}
{"smiles": "CCOC(=O)C1CCCN(C(=O)c2ccc(CS(=O)(=O)c3ccc(Br)cc3)o2)C1", "note": "(stereo not given)", "inhibition": 1.39}
{"smiles": "Cc1c(C(=O)NC2CC2)oc2ccc(S(=O)(=O)N3CCCCCC3)cc12", "inhibition": 0.26}
{"smiles": "CC1=C(C(=O)Nc2ccccc2)C(c2ccccn2)n2nc(CCCO)nc2N1", "note": "(stereo not given)", "inhibition": 1.56}
{"smiles": "O=C(O)c1ccc(-c2ccc(O)c(F)c2)cc1", "inhibition": -0.17}
{"smiles": "Cn1c(=O)cc(NCCc2ccccc2)[nH]c1=O", "inhibition": 0.595}
{"smiles": "Cc1noc(/C=C/N(C)C)c1S(=O)(=O)N1CCCC(C(=O)NCCC2=CCCCC2)C1", "note": "(stereo not given)", "inhibition": 1.23}
{"smiles": "CCN(CC)c1ccc(NC(=O)CN2C(=O)CC(C)(C)S(=O)(=O)c3ccccc32)c(C)c1", "inhibition": 1.72}
{"smiles": "COc1ccc(C(=O)NCc2nc3ccccc3[nH]2)cc1OC", "inhibition": 2.96}
{"smiles": "CSc1ccccc1NC(=O)c1cnc2n(c1=O)CCS2", "inhibition": 2.75}
{"smiles": "Cc1ccc(C(c2sc3ncnn3c2O)N2CC(C)CC(C)C2)cc1", "note": "(stereo not given)", "inhibition": 0.24}
{"smiles": "CC1CCN(c2oc(-c3ccccc3F)nc2C#N)CC1", "inhibition": 0.425}
{"smiles": "COc1nc(Oc2ccc(=O)n(C)n2)nc(N(C)C)n1", "inhibition": 2.61}
{"smiles": "Cc1nc2c(-c3ccc(F)cc3)c(C)nn2c(C)c1CCC(=O)NC(C)CCc1ccco1", "note": "(stereo not given)", "inhibition": 0.865}
{"smiles": "COc1ccc(Cl)cc1S(=O)(=O)N1CCN(c2ccc(F)cc2)CC1", "inhibition": -0.355}
{"smiles": "CC1CCc2nn(CC(=O)Nc3ccc(F)cc3F)cc2C1", "note": "(stereo not given)", "inhibition": 2.21}
{"smiles": "COc1ccc(NC(=O)C2Cc3ccccc3C(=O)O2)cc1", "note": "(stereo not given)", "inhibition": 1.79}
{"smiles": "Cc1cc(N=Cc2cc(Br)ccc2O)no1", "inhibition": 0.26}
{"smiles": "COc1ccc(-c2nc(CS(=O)CC(=O)NCc3ccccn3)c(C)o2)cc1", "note": "(stereo not given)", "inhibition": 1.57}
{"smiles": "CCOc1cc(C2CC(=O)N3CN(C4CCCCC4)CSC3=C2C#N)ccc1O", "note": "(stereo not given)", "inhibition": 0.17}
{"smiles": "CCc1ccccc1N1CC23C=CC(O2)C(C(=O)O)C3C1=O", "note": "(stereo not given)", "inhibition": 0.365}
{"smiles": "CCN(CC)C1CCCCC1NS(=O)(=O)c1ccc(Cl)cc1", "note": "(stereo not given)", "inhibition": 1.03}
{"smiles": "Cc1cc(=O)oc2c1c(C)nn2-c1ccc(C(=O)OC(C)C)cc1", "inhibition": 0.78}
{"smiles": "O=C(CS(=O)(=O)Cc1ccccc1)Nc1nc2ccccc2s1", "inhibition": 4.3}
{"smiles": "CSc1nc2c(c(=O)n1C)SC(C)C2", "note": "(stereo not given)", "inhibition": 1.56}
{"test": "RAM signaling pathway blockade in yeast – S. cerevisiae, Pdr1DBD-CYC8 efflux-inhibited sensitized strain, primary screen (AID 1298;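 active = RAM network inhibition above 8.4% in each of two replicates, 3 SD over the compound average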;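 also: 0% = DMSO untreated cells without growth and 100% = 10 µM 1-NA-PP1 full growth; higher means more yeast growth rescued from 5-FOA killing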)", "settings": "S. cerevisiae cbk1-as DSE1-URA3 strain, 5-FOA growth OD615, 2 d; at 50 µM; stronger effect = higher value", "units": {"RAM network inhibition": "%"}}
{"smiles": "CCCCSc1nc2c(cnn2-c2ccc(F)cc2)c(=O)[nH]1", "RAM network inhibition": 6.19}
{"smiles": "C=C(Cl)COc1ccc2c(C)cc(=O)oc2c1", "RAM network inhibition": 0.1}
{"smiles": "COc1ccc(NC(=O)CSc2nnc(Cc3cccn3C)n2-c2ccc(F)cc2)cc1OC", "RAM network inhibition": 2.95}
{"smiles": "CCCCSc1nc(CCC)cc(=O)[nH]1", "RAM network inhibition": 6.04}
{"smiles": "Cc1noc(/C=C/N(C)C)c1S(=O)(=O)N1CCc2ccccc21", "RAM network inhibition": 10}
{"smiles": "COc1cccc(/C=N/n2cnnc2)c1OCc1ccccc1", "RAM network inhibition": -1.19}
{"smiles": "COC(=O)Cn1c(CN2CCOCC2)nc2c1c(=O)n(C)c(=O)n2C", "RAM network inhibition": -1.44}
{"smiles": "COc1ccc(N(CC(=O)Nc2cc(C)ccc2C)S(=O)(=O)c2c(C)nn(C)c2C)cc1", "RAM network inhibition": 7.15}
{"smiles": "CCOC(=O)N1CCN(C(=O)c2c(-c3ccccc3)noc2C)CC1", "RAM network inhibition": 4.25}
{"smiles": "O=C(CSc1ncnc2nc[nH]c12)c1ccc(Cl)cc1", "RAM network inhibition": 5.06}
{"smiles": "Brc1ccccc1-c1nc(-c2ccccc2)no1", "RAM network inhibition": 3.53}
{"smiles": "Cc1nc2ccc(S(=O)(=O)NC(C(=O)NCc3cccs3)C(C)C)cc2s1", "note": "(stereo not given)", "RAM network inhibition": 5.02}
{"smiles": "COc1ccc(-n2c(Cc3cccn3C)nnc2SCC(=O)Nc2ccccc2)cc1", "RAM network inhibition": 2.14}
{"smiles": "O=c1oc2c3c4c(cc2s1)CCCN4CCC3", "RAM network inhibition": 6.79}
{"smiles": "COc1cc2c(cc1OC)C(C)N(C(=O)Cn1ncc3c1-c1ccccc1OC3)CC2", "note": "(stereo not given)", "RAM network inhibition": 1.88}
{"smiles": "O=C(CSc1ccc2nnc(-c3ccccc3)n2n1)N1CCN(c2ccccc2)CC1", "RAM network inhibition": 0.93}
{"smiles": "CCOC(=O)C1CCCN(C(=O)c2ccc(CS(=O)(=O)c3ccc(Br)cc3)o2)C1", "note": "(stereo not given)", "RAM network inhibition": 3.92}
{"smiles": "Cc1c(C(=O)NC2CC2)oc2ccc(S(=O)(=O)N3CCCCCC3)cc12", "RAM network inhibition": 4.34}
{"smiles": "CC1=C(C(=O)Nc2ccccc2)C(c2ccccn2)n2nc(CCCO)nc2N1", "note": "(stereo not given)", "RAM network inhibition": 5.48}
{"smiles": "O=C(O)c1ccc(-c2ccc(O)c(F)c2)cc1", "RAM network inhibition": -2.4}
{"smiles": "Cn1c(=O)cc(NCCc2ccccc2)[nH]c1=O", "RAM network inhibition": 3.06}
{"smiles": "Cc1noc(/C=C/N(C)C)c1S(=O)(=O)N1CCCC(C(=O)NCCC2=CCCCC2)C1", "note": "(stereo not given)", "RAM network inhibition": 6.39}
{"smiles": "CCN(CC)c1ccc(NC(=O)CN2C(=O)CC(C)(C)S(=O)(=O)c3ccccc32)c(C)c1", "RAM network inhibition": 3.26}
{"smiles": "COc1ccc(C(=O)NCc2nc3ccccc3[nH]2)cc1OC", "RAM network inhibition": 6.63}
{"smiles": "CSc1ccccc1NC(=O)c1cnc2n(c1=O)CCS2", "RAM network inhibition": -0.78}
{"smiles": "Cc1ccc(C(c2sc3ncnn3c2O)N2CC(C)CC(C)C2)cc1", "note": "(stereo not given)", "RAM network inhibition": 1.25}
{"smiles": "CC1CCN(c2oc(-c3ccccc3F)nc2C#N)CC1", "RAM network inhibition": 2.79}
{"smiles": "COc1nc(Oc2ccc(=O)n(C)n2)nc(N(C)C)n1", "RAM network inhibition": 1.59}
{"smiles": "Cc1nc2c(-c3ccc(F)cc3)c(C)nn2c(C)c1CCC(=O)NC(C)CCc1ccco1", "note": "(stereo not given)", "RAM network inhibition": 1.03}
{"smiles": "COc1ccc(Cl)cc1S(=O)(=O)N1CCN(c2ccc(F)cc2)CC1", "RAM network inhibition": 1.85}
{"smiles": "CC1CCc2nn(CC(=O)Nc3ccc(F)cc3F)cc2C1", "note": "(stereo not given)", "RAM network inhibition": -0.77}
{"smiles": "COc1ccc(NC(=O)C2Cc3ccccc3C(=O)O2)cc1", "note": "(stereo not given)", "RAM network inhibition": 3.16}
{"smiles": "Cc1cc(N=Cc2cc(Br)ccc2O)no1", "RAM network inhibition": -1.15}
{"smiles": "COc1ccc(-c2nc(CS(=O)CC(=O)NCc3ccccn3)c(C)o2)cc1", "note": "(stereo not given)", "RAM network inhibition": 5.75}
{"smiles": "CCOc1cc(C2CC(=O)N3CN(C4CCCCC4)CSC3=C2C#N)ccc1O", "note": "(stereo not given)", "RAM network inhibition": 2.85}
{"smiles": "CCc1ccccc1N1CC23C=CC(O2)C(C(=O)O)C3C1=O", "note": "(stereo not given)", "RAM network inhibition": 1.2}
{"smiles": "CCN(CC)C1CCCCC1NS(=O)(=O)c1ccc(Cl)cc1", "note": "(stereo not given)", "RAM network inhibition": 5.81}
{"smiles": "Cc1cc(=O)oc2c1c(C)nn2-c1ccc(C(=O)OC(C)C)cc1", "RAM network inhibition": 1.04}
{"smiles": "O=C(CS(=O)(=O)Cc1ccccc1)Nc1nc2ccccc2s1", "RAM network inhibition": 7.64}
{"smiles": "CSc1nc2c(c(=O)n1C)SC(C)C2", "note": "(stereo not given)", "RAM network inhibition": 5.01}
